# Results: PubChem BioAssay (NCI)
# This is part of a sample that, as a whole, favours compounds with a hit. Of some 79,000 tested, about 15% had one in any assay. Unmarked numbers belong to inactive results. Active and inactive are the calls of the source. Cut-off read from the data, not from the text of the source: active = growth inhibition above about 70%; inactive = the rest.
# Assays:
# [1] = NCI Yeast Anticancer Drug Screen. Data for the rad52 strain (AID 147);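 note: 0% = growth of vehicle-treated control cultures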; conditions: S. cerevisiae rad52 mutant growth inhibition, hits give high values
# Method in brief: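 Screen used a yeast mutant impaired in DNA repair. After compound exposure, growth was measured. Values reflect inhibition compared with vehicle-treated cells.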
# [2] = NCI Yeast Anticancer Drug Screen. Data for the wt1 strain (AID 149);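 note: 0% = growth of vehicle-treated wt1 cultures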; conditions: S. cerevisiae wt1 strain (SPY 50644) growth inhibition, hits give high values
# Method in brief: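 Readout: yeast growth inhibition, normalised to vehicle controls, in the wt1 strain exposed to test compounds.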
# [3] = NCI Yeast Anticancer Drug Screen. Data for the rad50EPP+ strain (AID 151);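 note: 0% = growth of vehicle-treated control cultures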; conditions: S. cerevisiae rad50 mutant strain, hits give high values
# Method in brief: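 Exposing the rad50EPP+ strain to each compound, growth was compared with vehicle-only cultures to give inhibition.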
# [4] = NCI Yeast Anticancer Drug Screen. Data for the rad50 strain (AID 155);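 note: 0% = growth of vehicle-only cultures of the same strain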; conditions: S. cerevisiae rad50 strain growth inhibition, hits give high values
# Method in brief: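 Compounds were tested on a yeast strain with an engineered DNA damage repair alteration; the reported value is growth inhibition normalised to vehicle treatment.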
# [5] = NCI Yeast Anticancer Drug Screen. Data for the mec2-1 strain (AID 157); conditions: S. cerevisiae mec2-1 strain, hits give high values
# Method in brief: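 Readout is yeast growth inhibition, normalised to vehicle-treated controls, in the mec2-1 strain exposed to compound.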
# [6] = NCI Yeast Anticancer Drug Screen. Data for the rad14 strain (AID 159);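 note: 0% = growth of vehicle-treated control cultures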; conditions: S. cerevisiae rad14 strain growth inhibition, hits give high values
# Method in brief: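 Compound-treated yeast with a defined DNA-repair lesion; growth inhibition normalised to vehicle-treated cultures.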
# [7] = NCI Yeast Anticancer Drug Screen. Data for the sgs1 mgt1 strain (AID 161);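 note: 0% = growth of cultures given vehicle only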; conditions: S. cerevisiae sgs1 mgt1 strain, hits give high values
# Method in brief: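 This yeast growth screen uses a strain with defined DNA-repair lesions; compound-treated growth is compared with vehicle-treated growth.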
# [8] = NCI Yeast Anticancer Drug Screen. Data for the CLN2oe strain (AID 163);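 note: 0% = growth of vehicle-only control cultures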; conditions: S. cerevisiae CLN2oe strain, hits give high values
# Method in brief: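 Values reflect how much compound exposure reduced yeast growth, referenced to vehicle-exposed cells. Assay organism is a strain with a defined genetic change affecting cell-cycle control.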
# [9] = NCI Yeast Anticancer Drug Screen. Data for the cln2 rad14 strain (AID 165);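 note: 0% = growth equal to vehicle treated cultures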; conditions: S. cerevisiae cln2 rad14 strain, hits give high values
# Method in brief: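 Relative to vehicle controls, growth inhibition of compound-treated cln2 rad14 yeast was recorded.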
# [10] = NCI Yeast Anticancer Drug Screen. Data for the bub3 strain (AID 167); conditions: S. cerevisiae bub3 mutant strain, hits give high values
# Method in brief: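 Growth of a checkpoint-deficient yeast mutant is measured after compound exposure. Values represent inhibition relative to vehicle.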
# [11] = NCI Yeast Anticancer Drug Screen. Data for the wt2 strain (AID 169);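 note: 0% = growth of vehicle-treated yeast cultures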; conditions: S. cerevisiae wt2 strain growth inhibition, hits give high values
# Method in brief: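 Values express reduction in yeast growth under compound treatment, referenced to vehicle-treated cells.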
# [12] = NCI Yeast Anticancer Drug Screen. Data for the mlh1 strain (AID 171);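 note: 0% = growth of vehicle-treated control cultures of the same strain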; conditions: S. cerevisiae mlh1 strain growth inhibition, hits give high values
# Method in brief: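 Steps: expose the defined-mutant yeast strain to compound; expose a parallel culture to vehicle; measure growth; express compound effect as inhibition relative to the vehicle culture.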
# [13] = NCI Yeast Anticancer Drug Screen. Data for the sgs1 strain (AID 173);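 note: 0% = growth of vehicle-only control cultures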; conditions: S. cerevisiae sgs1 mutant, hits give high values
# Method in brief: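 Treat defined-mutant yeast with compound; measure growth; calculate inhibition relative to vehicle-treated cells.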
# [14] = NCI Yeast Anticancer Drug Screen. Data for the mlh1 rad18 strain (AID 175); conditions: S. cerevisiae mlh1 rad18 strain growth inhibition, hits give high values
# Method in brief: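 Test agents were incubated with a yeast strain of defined genotype (DNA damage repair defect). Inhibition of growth was derived by comparison with vehicle-exposed cultures.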
# [15] = NCI Yeast Anticancer Drug Screen. Data for the rad18 strain (AID 177); conditions: S. cerevisiae rad18 mutant growth inhibition, hits give high values
# Method in brief: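 A genetically defined yeast mutant impaired in DNA damage repair was treated with test compounds, then its growth was measured against cultures receiving vehicle alone.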
# [16] = at 5.0 µM (retest, dose inferred, filed as 0.5)
# [17] = at 50.0 µM (retest, dose inferred, filed as 5.0)
structure (smiles),measurement,setting,value
OB(O)c1ccccc1C#Cc1ccccc1B(O)O,growth inhibition,[1]; at 1.2 µM,2%
same,growth inhibition,[1]; at 3.7 µM,7%
same,growth inhibition,[1]; at 11.0 µM,24%
same,growth inhibition,[1]; at 33.0 µM,59%
same,growth inhibition,[1]; at 100.0 µM,95% (active)
same,growth inhibition,[2]; at 1.2 µM,-2%
same,growth inhibition,[2]; at 3.7 µM,0%
same,growth inhibition,[2]; at 11.0 µM,6%
same,growth inhibition,[2]; at 33.0 µM,18%
same,growth inhibition,[2]; at 100.0 µM,59%
same,growth inhibition,[3]; at 1.2 µM,0%
same,growth inhibition,[3]; at 3.7 µM,6%
same,growth inhibition,[3]; at 11.0 µM,36%
same,growth inhibition,[3]; at 33.0 µM,69%
same,growth inhibition,[3]; at 100.0 µM,85% (active)
same,growth inhibition,[4]; at 1.2 µM,7%
same,growth inhibition,[4]; at 3.7 µM,17%
same,growth inhibition,[4]; [16],12%
same,growth inhibition,[4]; at 11.0 µM,47%
same,growth inhibition,[4]; at 33.0 µM,84% (active)
same,growth inhibition,[4]; [17],79% (active)
same,growth inhibition,[4]; at 50.0 µM,61.5%
same,growth inhibition,[4]; at 100.0 µM,96% (active)
same,growth inhibition,[5]; at 1.2 µM,-6%
same,growth inhibition,[5]; at 3.7 µM,1%
same,growth inhibition,[5]; [16],5%
same,growth inhibition,[5]; at 11.0 µM,13%
same,growth inhibition,[5]; at 33.0 µM,43%
same,growth inhibition,[5]; [17],50%
same,growth inhibition,[5]; at 50.0 µM,50%
same,growth inhibition,[5]; at 100.0 µM,87% (active)
same,growth inhibition,[6]; at 1.2 µM,-1%
same,growth inhibition,[6]; at 3.7 µM,3%
same,growth inhibition,[6]; at 11.0 µM,14%
same,growth inhibition,[6]; at 33.0 µM,41%
same,growth inhibition,[6]; at 100.0 µM,97% (active)
same,growth inhibition,[7]; [16],4%
same,growth inhibition,[7]; [17],44%
same,growth inhibition,[7]; at 50.0 µM,64.2%
same,growth inhibition,[8]; at 1.2 µM,-2%
same,growth inhibition,[8]; at 3.7 µM,1%
same,growth inhibition,[8]; at 11.0 µM,13%
same,growth inhibition,[8]; at 33.0 µM,38%
same,growth inhibition,[8]; at 100.0 µM,86% (active)
same,growth inhibition,[9]; [16],9%
same,growth inhibition,[9]; [17],39%
same,growth inhibition,[9]; at 50.0 µM,70.3% (active)
same,growth inhibition,[10]; at 1.2 µM,-7%
same,growth inhibition,[10]; at 3.7 µM,-8%
same,growth inhibition,[10]; [16],-1%
same,growth inhibition,[10]; at 11.0 µM,-8%
same,growth inhibition,[10]; at 33.0 µM,8%
same,growth inhibition,[10]; [17],20%
same,growth inhibition,[10]; at 50.0 µM,58%
same,growth inhibition,[10]; at 100.0 µM,79% (active)
same,growth inhibition,[11]; at 1.2 µM,-1%
same,growth inhibition,[11]; at 3.7 µM,-3%
same,growth inhibition,[11]; at 11.0 µM,3%
same,growth inhibition,[11]; at 33.0 µM,18%
same,growth inhibition,[11]; at 100.0 µM,93% (active)
same,growth inhibition,[12]; at 1.2 µM,1%
same,growth inhibition,[12]; at 3.7 µM,1%
same,growth inhibition,[12]; at 11.0 µM,12%
same,growth inhibition,[12]; at 33.0 µM,27%
same,growth inhibition,[12]; at 100.0 µM,94% (active)
same,growth inhibition,[13]; at 1.2 µM,-1%
same,growth inhibition,[13]; at 3.7 µM,4%
same,growth inhibition,[13]; at 11.0 µM,17%
same,growth inhibition,[13]; at 33.0 µM,35%
same,growth inhibition,[13]; at 100.0 µM,91% (active)
same,growth inhibition,[14]; [16],20%
same,growth inhibition,[14]; [17],79% (active)
same,growth inhibition,[14]; at 50.0 µM,68.2%
same,growth inhibition,[15]; at 1.2 µM,-4%
same,growth inhibition,[15]; at 3.7 µM,0%
same,growth inhibition,[15]; at 11.0 µM,8%
same,growth inhibition,[15]; at 33.0 µM,40%
same,growth inhibition,[15]; at 100.0 µM,95% (active)
O=C(/C=C\c1ccc([N+](=O)[O-])o1)Nc1ccc(Cl)cc1,growth inhibition,[1]; at 1.2 µM,69%
same,growth inhibition,[1]; at 3.7 µM,96% (active)
same,growth inhibition,[1]; at 11.0 µM,98% (active)
same,growth inhibition,[1]; at 33.0 µM,98% (active)
same,growth inhibition,[1]; at 100.0 µM,97% (active)
same,growth inhibition,[2]; at 1.2 µM,6%
same,growth inhibition,[2]; at 3.7 µM,50%
same,growth inhibition,[2]; at 11.0 µM,97% (active)
same,growth inhibition,[2]; at 33.0 µM,98% (active)
same,growth inhibition,[2]; at 100.0 µM,98% (active)
same,growth inhibition,[3]; at 1.2 µM,52%
same,growth inhibition,[3]; at 3.7 µM,69%
same,growth inhibition,[3]; at 11.0 µM,83% (active)
same,growth inhibition,[3]; at 33.0 µM,91% (active)
same,growth inhibition,[3]; at 100.0 µM,84% (active)
same,growth inhibition,[4]; at 1.2 µM,38%
same,growth inhibition,[4]; at 3.7 µM,82% (active)
same,growth inhibition,[4]; [16],24%
same,growth inhibition,[4]; at 11.0 µM,97% (active)
same,growth inhibition,[4]; at 33.0 µM,97% (active)
same,growth inhibition,[4]; [17],54%
same,growth inhibition,[4]; at 50.0 µM,90.1% (active)
same,growth inhibition,[4]; at 100.0 µM,96% (active)
same,growth inhibition,[5]; at 1.2 µM,4%
same,growth inhibition,[5]; at 3.7 µM,19%
same,growth inhibition,[5]; [16],23%
same,growth inhibition,[5]; at 11.0 µM,63%
same,growth inhibition,[5]; at 33.0 µM,91% (active)
same,growth inhibition,[5]; [17],55%
same,growth inhibition,[5]; at 50.0 µM,27.5%
same,growth inhibition,[5]; at 100.0 µM,95% (active)
same,growth inhibition,[6]; at 1.2 µM,21%
same,growth inhibition,[6]; at 3.7 µM,70% (active)
same,growth inhibition,[6]; at 11.0 µM,91% (active)
same,growth inhibition,[6]; at 33.0 µM,94% (active)
same,growth inhibition,[6]; at 100.0 µM,96% (active)
same,growth inhibition,[7]; [16],63%
same,growth inhibition,[7]; [17],84% (active)
same,growth inhibition,[7]; at 50.0 µM,90% (active)
same,growth inhibition,[8]; at 1.2 µM,-4%
same,growth inhibition,[8]; at 3.7 µM,30%
same,growth inhibition,[8]; at 11.0 µM,73% (active)
same,growth inhibition,[8]; at 33.0 µM,76% (active)
same,growth inhibition,[8]; at 100.0 µM,61%
same,growth inhibition,[9]; [16],14%
same,growth inhibition,[9]; [17],31%
same,growth inhibition,[9]; at 50.0 µM,35.1%
same,growth inhibition,[10]; at 1.2 µM,0%
same,growth inhibition,[10]; at 3.7 µM,24%
same,growth inhibition,[10]; [16],6%
same,growth inhibition,[10]; at 11.0 µM,82% (active)
same,growth inhibition,[10]; at 33.0 µM,78% (active)
same,growth inhibition,[10]; [17],42%
same,growth inhibition,[10]; at 50.0 µM,10.4%
same,growth inhibition,[10]; at 100.0 µM,96% (active)
same,growth inhibition,[11]; at 1.2 µM,28%
same,growth inhibition,[11]; at 3.7 µM,87% (active)
same,growth inhibition,[11]; at 11.0 µM,99% (active)
same,growth inhibition,[11]; at 33.0 µM,99% (active)
same,growth inhibition,[11]; at 100.0 µM,98% (active)
same,growth inhibition,[12]; at 1.2 µM,1%
same,growth inhibition,[12]; at 3.7 µM,46%
same,growth inhibition,[12]; at 11.0 µM,94% (active)
same,growth inhibition,[12]; at 33.0 µM,93% (active)
same,growth inhibition,[12]; at 100.0 µM,97% (active)
same,growth inhibition,[13]; at 1.2 µM,81% (active)
same,growth inhibition,[13]; at 3.7 µM,94% (active)
same,growth inhibition,[13]; at 11.0 µM,98% (active)
same,growth inhibition,[13]; at 33.0 µM,98% (active)
same,growth inhibition,[13]; at 100.0 µM,95% (active)
same,growth inhibition,[14]; [16],88% (active)
same,growth inhibition,[14]; [17],86% (active)
same,growth inhibition,[14]; at 50.0 µM,92.8% (active)
same,growth inhibition,[15]; at 1.2 µM,95% (active)
same,growth inhibition,[15]; at 3.7 µM,97% (active)
same,growth inhibition,[15]; at 11.0 µM,97% (active)
same,growth inhibition,[15]; at 33.0 µM,97% (active)
same,growth inhibition,[15]; at 100.0 µM,93% (active)
